The values that follow come from PubChem BioAssay.

SMILES strings stand for the structures. A number with no mark means an inactive call. No rule for the calls is given here.

For this assay, the target named is Pantothenate synthetase (Mycobacterium tuberculosis (strain ATCC 25618 / H37Rv)) (UniProt P9WIL5). The assay can be described thus: Coupled enzyme confirmation of inhibitors against recombinant Mtb PanC (AID 375).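 Also: 0% = full reaction with vehicle and 100% = no enzyme background.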 Conditions: coupled enzyme assay; at 10 µM, stronger effect = higher value.
Sequence of Pantothenate synthetase (Mycobacterium tuberculosis (strain ATCC 25618 / H37Rv)) (P9WIL5 whole entry, looked up): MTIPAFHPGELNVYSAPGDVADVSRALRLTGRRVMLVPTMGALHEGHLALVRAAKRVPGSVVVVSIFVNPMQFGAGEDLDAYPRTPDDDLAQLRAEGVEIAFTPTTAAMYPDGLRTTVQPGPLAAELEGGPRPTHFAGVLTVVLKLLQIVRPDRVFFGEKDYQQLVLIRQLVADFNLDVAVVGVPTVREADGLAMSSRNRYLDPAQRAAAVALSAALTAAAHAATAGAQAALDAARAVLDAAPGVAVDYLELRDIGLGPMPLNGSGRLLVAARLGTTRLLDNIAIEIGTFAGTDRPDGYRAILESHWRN
Regarding `CCCC1(C(=O)OCC)NC(c2ccc(N(C)C)cc2)C2C(=O)N(c3ccc(F)cc3)C(=O)C21` (stereo unspecified), the inhibition is 3%.
On to `COc1cc(NC(=O)CSCc2cnn(-c3ccccc3)c2-n2cccc2)cc(OC)c1`, for which the inhibition is 6%.
In the case of `CCOC(=O)C1=C(O)CCn2c1nc1ccccc12`, the inhibition was 2%.
For the compound `CC(C)=CC(=O)Nc1ccc(Br)cc1`, the inhibition was 0%.
Take `CNC(=O)C1C2C=CC3(O2)C1C(=O)N(C1CC1)C3C(=O)NCc1ccc(OC)cc1` (stereo unspecified): the inhibition is 0%.
Take `N#CC1=C(N)Oc2n[nH]c(-c3cccs3)c2C1c1cccs1` (stereo unspecified): the inhibition was 2%.
The same measure for `O=C(c1ncc[nH]1)c1ccccc1C(=O)N1CCOCC1`: 1%; for `Cn1cnnc1SCC(=O)Nc1sc2c(c1C#N)CCCCC2`: 1%.
For `CC1CCN(c2c(NCc3ccc(C(=O)N4c5ccccc5CC4C)cc3)c(=O)c2=O)CC1` (stereo unspecified), the inhibition was 0%.
As for `CCOC(=O)c1ccccc1NC(=O)c1ccc2c(=O)n3c(nc2c1)CCCCC3`, the inhibition is 0%.
`CCOc1ccc2nc(S(N)(=O)=O)sc2c1`: the inhibition is 3%.
With `C[C@]12C=CC(=O)C=C1CC[C@H]1[C@@H]3C[C@@H](O)[C@](O)(C(=O)CO)[C@@]3(C)C[C@H](O)[C@@]12F`, the inhibition is 0%.
Take `COc1cc2c(cc1NC(=O)CN1CCN(S(=O)(=O)c3ccc(F)cc3)CC1)oc1ccccc12`: the inhibition was 0%.
`CCSc1nc2ccccc2n1CC(N)=O`: the inhibition was 4%.
As to `COc1ccc(CCNc2nc(N3CCOCC3)nc(N3CCOCC3)n2)cc1OC`, the inhibition is 0%.
For the compound `Cc1cc(C(C)(C)C)cc(C)c1CC1=NCCN1`, the inhibition is 0%.

One may read the inhibition as the relative decrease from the control value, in per cent.
